Insulin prom up: MIN6 insulin promoter up-regulation; MIN6 insulin promoter-GFP reporter, high-content imaging; stronger effect = higher value; z-score at 5 µM; 190,000 compounds, 0.3% hits; AID 1625;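 active means z-score above 3 at 5 µM with at least 500 cells counted in the well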
L major viab: reduces viability of Leishmania major promastigotes; inhibition, % at 10 µM; 200,000 compounds, 9% hits; resazurin fluorescence viability; AID 1063; in the data active means inhibition above about 50%;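 further: promastigotes grown with compound for 44 hours at 28 °C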
WT yeast gro inh: growth inhibition of WT yeast, mitochondrial fusion screen; inhibition, % at 10 µM; mitochondrial fusion phenotypic screen, WT strain; 190,000 compounds, 2.1% hits; AID 1362; in the data active means inhibition above about 58%; tested in S. cerevisiae
Insulin prom inh: TRM-6 insulin promoter activity inhibition. AID 1273. TRM-6 cells (human fetal islet line), insulin promoter-eGFP reporter, imaging; reporter expression induced with tamoxifen. 130,000 compounds, 0.9% hits. inhibition, % at 2 µM;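 active means inhibition above the mean plus 3 SD, with well images judged a real hit on visual review, cut at about 60% in these data, passing the limit was not always enough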
KCC2 mod: modulators of human KCC2 chloride dependent transport; KCC2 cells, thallium flux FluoZin-2 fluorescence; B-score of Tl+ flux slope (higher = more flux/activation; lower = inhibition) at 10 µM; Q9H2X9; 190,000 compounds, 2.2% hits;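 active means thallium flux slope and its plate-corrected score both differing from the plate sample mean at a set confidence after two filtering rounds, in either direction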;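 further: slope of fluorescence scaled to starting intensity during 10 to 20 s after thallium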
Target sequence (Q9H2X9 whole entry, looked up): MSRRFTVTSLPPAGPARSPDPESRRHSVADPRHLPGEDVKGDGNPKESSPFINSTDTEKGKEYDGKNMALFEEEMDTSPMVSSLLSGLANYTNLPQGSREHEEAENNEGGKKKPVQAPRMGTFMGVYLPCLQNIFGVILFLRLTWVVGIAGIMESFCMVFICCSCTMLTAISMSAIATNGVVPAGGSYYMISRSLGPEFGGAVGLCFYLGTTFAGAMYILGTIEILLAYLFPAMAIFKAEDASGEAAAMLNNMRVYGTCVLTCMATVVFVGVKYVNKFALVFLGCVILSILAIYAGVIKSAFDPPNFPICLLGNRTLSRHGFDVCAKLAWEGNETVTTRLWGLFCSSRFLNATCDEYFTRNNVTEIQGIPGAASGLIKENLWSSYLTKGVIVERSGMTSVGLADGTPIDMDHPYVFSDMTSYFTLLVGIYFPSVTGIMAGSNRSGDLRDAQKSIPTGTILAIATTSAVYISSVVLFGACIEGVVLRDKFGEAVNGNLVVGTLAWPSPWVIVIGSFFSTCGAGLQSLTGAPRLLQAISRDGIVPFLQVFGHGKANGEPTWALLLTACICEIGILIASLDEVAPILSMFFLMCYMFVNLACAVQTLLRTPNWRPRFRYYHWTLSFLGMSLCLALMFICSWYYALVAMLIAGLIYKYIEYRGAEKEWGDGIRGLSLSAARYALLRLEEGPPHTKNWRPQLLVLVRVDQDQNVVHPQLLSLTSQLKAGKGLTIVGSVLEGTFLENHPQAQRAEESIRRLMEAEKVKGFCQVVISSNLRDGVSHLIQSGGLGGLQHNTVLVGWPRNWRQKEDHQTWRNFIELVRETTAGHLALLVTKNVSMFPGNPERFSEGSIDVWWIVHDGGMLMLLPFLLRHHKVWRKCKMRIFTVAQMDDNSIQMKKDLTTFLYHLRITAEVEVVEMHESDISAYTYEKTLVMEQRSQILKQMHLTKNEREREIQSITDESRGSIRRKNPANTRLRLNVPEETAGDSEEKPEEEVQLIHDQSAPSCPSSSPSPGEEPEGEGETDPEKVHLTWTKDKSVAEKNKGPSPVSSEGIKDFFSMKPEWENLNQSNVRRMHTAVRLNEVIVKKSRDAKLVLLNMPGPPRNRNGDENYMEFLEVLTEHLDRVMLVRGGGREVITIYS
ROMK mod: modulators of human ROMK potassium channel; P48048; Tet-inducible ROMK, thallium flux fluorescence; actives lie on both sides; B-score at 10 µM; 130,000 compounds, 2% hits;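 active means signal ratio slope over the read window, or its plate-corrected B-score, at least 3 SD from the plate mean, either direction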;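 further: B-score of the F/F0 ratio slope over 7 to 12 s after thallium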
An asterisk follows results filed as active; ? = inconclusive; · = not tested or not shown. Hits are enriched below; roughly 12% of the tested compounds scored in any of these assays.

SMILES	Insulin prom up	L major viab	WT yeast gro inh	Insulin prom inh	KCC2 mod	ROMK mod
CC(C)=C1C2CCC1C1C(=O)N(c3nccs3)C(=O)C21 (centres undefined)	0.33	-4	4	5	1.3	0.49
COc1ccc(Cl)cc1S(=O)(=O)Oc1ccc(NC(C)=O)cc1	-0.17	-1	-17	44	-0.69	·
NS(=O)(=O)c1ccc(NC(=O)C2Cc3ccccc3C(=O)O2)cc1 (centres undefined)	0.43	-8	4	71*	-1.2	1
O=C(O)CN=C(NS(=O)(=O)c1ccccc1)c1ccccc1	0.84	1	-9	0	·	1.1
COc1ccc(CNC(=O)c2cnccn2)cc1	0.97	-2	1	0	-0.034	-0.043
COc1cc(OC)c(N(C)S(=O)(=O)c2cccc(C(=O)OCC(=O)c3c[nH]c4ccccc34)c2)cc1Cl	-0.02	97*	15	-36	0	0.16
COc1ccc(N(C(=O)Cc2cccs2)C(C(=O)NC2CCCCC2)c2cccn2C)cc1OC (centres undefined)	·	4	11	-88	-0.073	-3.9*
CC(C)c1nc(SCC(=O)Nc2nc3c(s2)CCCC3)c2ccccc2n1	0.48	5	62*	46	·	·
CC(C)Oc1ccccc1C1CC(=O)Nc2cc3c(cc21)OCO3 (centres undefined)	-1.2	37	28	-300	·	0.11
O=C(N/N=C/c1coc2ccccc2c1=O)c1ccccc1Br	0.06	-4	20	38	·	1.1
CS(=O)(=O)Oc1ccccc1/C=C1/N=C(c2ccc(F)cc2)OC1=O	-0.05	-5	-23	57	-0.0071	0.3
O=C(NCCSc1ccc(Cl)cc1)c1ccc(CN2CCOCC2)cc1	-0.22	38	-20	-76	·	-0.57
CC(=O)C1=C(C)Nc2ncnn2C1c1ccc(Cl)cc1Cl (centres undefined)	3.5*	-5	-8	·	0.66	-1.5
O=C(NCc1ccc(Cl)cc1)c1cccc(NC(=O)c2ccccc2)c1	-0.44	55*	-3	22	-0.53	0.2
Cc1ccc2nc(-c3ccc(NS(=O)(=O)c4ccc(F)cc4)cc3)sc2c1	-0.16	65*	95	7	0.28	-0.081
O=C1C2C3C=CC(C4CC34)C2C(=O)N1/N=C/c1ccc(-c2ccc(Cl)cc2[N+](=O)[O-])o1 (centres undefined)	-0.24	59*	23	54	·	·
Cc1ccc(Oc2ccc(NC(=O)Cn3ccsc3=N)cc2)cc1	-1	100*	12	24	-0.59	-2.1
CCOC(=O)C1=C(CSc2nc3ccccc3s2)NC(=O)NC1c1ccc(OC)cc1 (centres undefined)	-0.78	62*	32	·	0.2	-0.057
O=C(CCCn1cnc([N+](=O)[O-])n1)Nc1cccc(Cl)c1Cl	0.37	94*	2	28	0.83	·
Cc1ccccc1NS(=O)(=O)c1ccc(NC(=O)CSCc2ccc(Br)cc2)cc1	-0.55	24	66*	-4	·	·
O=C(CSc1nnc(-c2ccc(S(=O)(=O)N3CCCC3)cc2)o1)NCc1ccco1	·	88*	0	-45	1.1	·
Cc1ncc(CN2CCN(CCc3ccccc3)C(CCO)C2)s1 (centres undefined)	0.39	63*	-11	·	0.53	-0.023
CC(C)(C)c1ccc(C(=O)OCCNC(=O)c2c(Cl)nc3ccccn23)cc1	-0.05	76*	35	-393	0.54	·
COc1ccc(/C=C(\C#N)C(=O)NCCc2ccccc2)cc1OCc1ccccc1	0.11	96*	35	7	-0.53	0.64
O=C(O)C1=C[C@@H](c2ccc(C(F)(F)F)cc2)C[C@@H](OCc2ccc(CO)cc2)O1	-0.46	-5	-8	·	-0.84	·
SMILES	Insulin prom up	L major viab	WT yeast gro inh	Insulin prom inh	KCC2 mod	ROMK mod
CC(=O)Nc1ccc(OCC(O)Cn2ccnc2C)cc1 (centres undefined)	1.1	-4	-8	10	0.42	0.049
O=C(CSc1nnc(-c2ccccn2)n1-c1ccc(Cl)cc1)Nc1ccc2c(c1)OCO2	0.65	-1	-12	7	1.5	·
COC(=O)C(Cc1ccccc1)NC(=O)C(CC(C)C)NC(=O)OC(C)(C)C (centres undefined)	0.35	6	-4	8	0.012	0.28
Cc1cc(C)c(C#N)c(SCC(=O)NC(C)(C)C)n1	-0.28	-5	-5	·	0.42	·
CC(C)c1onc(C(=O)NCc2ccc(Cl)cc2)c1[N+](=O)[O-]	-0.16	-9	-3	·	0.057	·
COc1ccccc1C(=O)N1CCN(S(=O)(=O)Cc2ccccc2)CC1	0.1	-4	14	·	·	·
Cc1cc(OCCNCCO)cc(C)c1Cl	·	66*	-3	-26	-0.055	·
Cc1ccc(OCC(=O)NCC(=O)Nc2ccc(F)cc2)c([N+](=O)[O-])n1	0.46	50*	-5	-19	1.3	·
C=CCN(CC=C)S(=O)(=O)c1ccc2nc(NC(=O)C3CCCO3)sc2c1 (centres undefined)	-0.15	68*	-8	31	-0.75	-0.0012
CSc1nc2ccc(NS(=O)(=O)c3ccccc3F)cc2s1	0.28	59*	12	6	-0.064	·
O/N=C1\CC/C(=N\O)c2nn(-c3ccc(Cl)cc3Cl)nc21	-1.5	-3	-5	·	-0.022	-0.97
O=S(=O)(NCCC1CC1(Cl)Cl)c1ccc(Cl)cc1 (centres undefined)	0.07	·	·	·	-0.087	·
CC(C)C(=O)c1cc2c(cc1NC(=O)c1cccs1)OCCO2	·	1	9	71*	·	·
Cc1nc(-c2ccccc2)sc1-c1n[nH]c(=S)n1C	0.61	-10	1	23	1.4	·
CC(C)(C)C(=O)Cn1c(=N)n(Cc2ccccc2Cl)c2ccccc21	-1.3	100*	14	-3	·	-2.3
CCOC(=O)N1CCN(C(=O)c2ccc(OC)c(S(=O)(=O)N3CCOCC3)c2)CC1	-0.02	1	-11	78*	0.5	-0.014
Cc1cccn2cc(COc3cccc([N+](=O)[O-])c3)nc12	-0.51	15	-6	·	-4.8	-0.69
O=C(CN1C(=O)c2ccccc2C1=O)NCC(=O)OCC(=O)c1ccc(Cl)cc1	·	-6	2	22	0.52	-0.12
COc1cccc(/C=N/NC(=S)Nc2cccnc2)c1	-0.4	0	3	11	2.3	1.5
O=C(CCN1C(=O)C2C3C=CC(C3)C2C1=O)N1CCN(c2ccccc2F)CC1 (centres undefined)	-0.34	-10	-7	·	0.36	·
CN(C)CCNC(=O)C12CC3(C)CC(C)(CC(C)(C3)C1)C2	-0.28	8	-19	5	0.91	1.2
CC(C)=CC(=O)Nc1c(C)cc(C)cc1Cl	0.06	-5	4	18	-0.18	-0.17
COc1ccccc1OCCN1CSC(=S)N(C)C1	0.07	100*	29	19	-1.5	1.1
Nc1c(Cl)ncnc1N/N=C/c1ccc2ccccc2n1	?	100*	42	34	0.82	-0.84
COc1ccc2[nH]c(=O)c(COC(=O)c3cccs3)cc2c1	0.07	-2	3	·	0.042	0.59
N#Cc1c(NC(NC(=O)c2ccco2)C(=O)c2ccccc2)sc2c1CCCC2 (centres undefined)	-0.05	0	62*	-23	-0.47	·
NS(=O)(=O)c1ccc(N=Nc2c(O)ccc3ccccc23)cc1	-0.42	0	-7	·	0.11	0.73
